Assay results from PubChem BioAssay (Tox21).
Where “and” joins values, the source holds several entries; their conditions need not be identical. Equal entries are not always repeated. Calls of active or inactive are those of the source. Entries that show only a call come without a potency. Unless noted, calls follow the shape of the dose curve; as a rule, active = well fitted curve in the direction sought with a large enough effect in the repeat runs; inconclusive = weak or mixed curves; inactive = no such curve, though single readings can be large; an effect the other way counts as inactive or inconclusive.

What was measured:
[1] = qHTS assay to identify small molecule antagonists of the thyroid receptor (TR) signaling pathway (AID 743065); also: nearly all actives have a fitted effect of over 55% in size; also: potency is read from the fitted curve at half-maximal effect
Summary of the method: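 GH3.TRE-Luc rat pituitary cells carrying two TR response elements driving luciferase were plated for 4 h, given compound plus 1 nM T3 (final), and incubated 23.5 h at 37 C. ONE-Glo luminescence measured reporter inhibition; CellTiter-Fluor fluorescence tracked cytotoxicity.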

[2] = test system: thyroid hormone receptor (rat, GH3 cells); test: qHTS assay to identify small molecule agonists of the thyroid receptor (TR) signaling pathway (AID 743066; calls by dose curve)
[3] = target: Estrogen receptor (Homo sapiens) (UniProt P03372); test: qHTS assay to identify small molecule antagonists of the estrogen receptor alpha (ER-alpha) signaling pathway (AID 743069; active = well fitted curve in the direction sought with a large enough effect in the signal ratio in the repeat runs, not every such curve was filed as active; inconclusive = weak or mixed curves, or effect the other way; inactive = no such curve, though single readings can be large or run the other way; the % refers to the signal ratio)
Chain of Estrogen receptor (Homo sapiens) (P03372 whole entry, looked up): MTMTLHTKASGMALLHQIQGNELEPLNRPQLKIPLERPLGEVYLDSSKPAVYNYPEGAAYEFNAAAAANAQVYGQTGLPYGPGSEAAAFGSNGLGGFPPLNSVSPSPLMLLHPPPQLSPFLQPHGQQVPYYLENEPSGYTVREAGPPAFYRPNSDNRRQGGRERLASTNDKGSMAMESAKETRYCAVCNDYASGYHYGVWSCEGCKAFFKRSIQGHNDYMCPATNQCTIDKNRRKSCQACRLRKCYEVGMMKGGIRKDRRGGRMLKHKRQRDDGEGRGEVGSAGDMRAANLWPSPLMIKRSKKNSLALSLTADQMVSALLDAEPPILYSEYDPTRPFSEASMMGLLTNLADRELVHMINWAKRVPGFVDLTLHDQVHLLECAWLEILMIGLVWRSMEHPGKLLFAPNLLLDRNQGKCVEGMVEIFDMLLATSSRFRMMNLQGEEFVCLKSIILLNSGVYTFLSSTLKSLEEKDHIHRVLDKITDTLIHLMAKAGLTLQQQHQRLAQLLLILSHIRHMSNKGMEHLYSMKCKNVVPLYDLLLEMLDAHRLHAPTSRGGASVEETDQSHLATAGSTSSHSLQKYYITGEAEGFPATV
Summary of the method: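 Screening used a UAS-driven beta-lactamase reporter integrated into HEK293 cells expressing ER-alpha, stimulated with 17beta-estradiol alongside test compounds over 18 hr at 37C; signal came from LiveBLAzer B/G FRET fluorescence.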

[4] = qHTS assay to identify small molecule antagonists of the estrogen receptor alpha (ER-alpha) signaling pathway - cell viability counter screen (AID 743074; calls by dose curve; also: nearly all actives have a fitted effect of over 45% in size; also: potency is read from the fitted curve at half-maximal effect)
[5] = target: Estrogen receptor (Homo sapiens) (UniProt P03372); test: qHTS assay to identify small molecule agonists of the estrogen receptor alpha (ER-alpha) signaling pathway (AID 743075; calls by dose curve; also: potency is read from the fitted curve at half-maximal effect)
[6] = target: Estrogen receptor (Homo sapiens) (UniProt P03372); test: qHTS assay to identify small molecule agonists of the estrogen receptor alpha (ER-alpha) signaling pathway using the BG1 cell line (AID 743079); details: BG1Luc4E2 cells, ERE-luciferase agonist, 22 h; activation: at 70.3 µM (top of the series); also: nearly all actives have a fitted effect of over 20% in size; also: potency is read from the fitted curve at half-maximal effect
[7] = qHTS assay to identify small molecule antagonists of the estrogen receptor alpha (ER-alpha) signaling pathway using the BG1 cell line (AID 743080; calls by dose curve;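 also: BG1 cells stimulated with 17beta-estradiol alongside compound; nearly all actives have a fitted effect of over 25% in size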)
Summary of the method: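 Seeding, 24 h rest, compound transfer from DMSO, 17beta-estradiol addition, 21.5 h incubation, CellTiter-Fluor (30 min, 37 C), then ONE-Glo (30 min, room temperature): this sequence was run on BG1-Luc-4E2 reporter cells.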

[8] = qHTS assay to identify small molecule antagonists of the estrogen receptor alpha (ER-alpha) signaling pathway using the BG1 cell line - cell viability counter screen (AID 743081);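 also: compound given together with 17beta-estradiol as the ER stimulus; nearly all actives have a fitted effect of over 45% in size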
[9] = target: Aromatase (Homo sapiens) (UniProt P11511); test: qHTS assay to identify aromatase inhibitors (AID 743083); also: nearly all actives have a fitted effect of over 55% in size; also: potency is read from the fitted curve at half-maximal effect
Chain of Aromatase (Homo sapiens) (P11511 whole entry, looked up): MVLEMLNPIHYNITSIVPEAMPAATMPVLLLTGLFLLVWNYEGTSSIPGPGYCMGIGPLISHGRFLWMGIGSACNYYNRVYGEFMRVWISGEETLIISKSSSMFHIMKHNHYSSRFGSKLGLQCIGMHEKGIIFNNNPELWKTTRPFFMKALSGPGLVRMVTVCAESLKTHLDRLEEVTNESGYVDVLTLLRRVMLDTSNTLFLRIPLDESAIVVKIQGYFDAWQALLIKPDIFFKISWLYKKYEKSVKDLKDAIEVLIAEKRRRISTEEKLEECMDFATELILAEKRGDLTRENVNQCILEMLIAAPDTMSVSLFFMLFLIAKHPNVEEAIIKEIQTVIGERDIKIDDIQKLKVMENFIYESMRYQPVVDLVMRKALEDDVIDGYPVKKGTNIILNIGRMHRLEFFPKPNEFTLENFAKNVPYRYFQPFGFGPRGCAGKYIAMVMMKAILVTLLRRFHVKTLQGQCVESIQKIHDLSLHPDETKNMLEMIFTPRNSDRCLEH

[10] = qHTS assay to identify aromatase inhibitors - cell viability counter screen (AID 743084);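 also: cells stimulated with testosterone during compound exposure; nearly all actives have a fitted effect of over 55% in size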; also: potency is read from the fitted curve at half-maximal effect
[11] = target: Aryl hydrocarbon receptor (Homo sapiens) (UniProt P35869); test: qHTS assay to identify small molecule that activate the aryl hydrocarbon receptor (AhR) signaling pathway (AID 743085); also: nearly all actives have a fitted effect of over 15% in size; also: potency is read from the fitted curve at half-maximal effect;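 as to activation: HG2L7.5c1 human HepG2 liver cells with stably integrated DRE-driven firefly reporter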
Chain of Aryl hydrocarbon receptor (Homo sapiens) (P35869 whole entry, looked up): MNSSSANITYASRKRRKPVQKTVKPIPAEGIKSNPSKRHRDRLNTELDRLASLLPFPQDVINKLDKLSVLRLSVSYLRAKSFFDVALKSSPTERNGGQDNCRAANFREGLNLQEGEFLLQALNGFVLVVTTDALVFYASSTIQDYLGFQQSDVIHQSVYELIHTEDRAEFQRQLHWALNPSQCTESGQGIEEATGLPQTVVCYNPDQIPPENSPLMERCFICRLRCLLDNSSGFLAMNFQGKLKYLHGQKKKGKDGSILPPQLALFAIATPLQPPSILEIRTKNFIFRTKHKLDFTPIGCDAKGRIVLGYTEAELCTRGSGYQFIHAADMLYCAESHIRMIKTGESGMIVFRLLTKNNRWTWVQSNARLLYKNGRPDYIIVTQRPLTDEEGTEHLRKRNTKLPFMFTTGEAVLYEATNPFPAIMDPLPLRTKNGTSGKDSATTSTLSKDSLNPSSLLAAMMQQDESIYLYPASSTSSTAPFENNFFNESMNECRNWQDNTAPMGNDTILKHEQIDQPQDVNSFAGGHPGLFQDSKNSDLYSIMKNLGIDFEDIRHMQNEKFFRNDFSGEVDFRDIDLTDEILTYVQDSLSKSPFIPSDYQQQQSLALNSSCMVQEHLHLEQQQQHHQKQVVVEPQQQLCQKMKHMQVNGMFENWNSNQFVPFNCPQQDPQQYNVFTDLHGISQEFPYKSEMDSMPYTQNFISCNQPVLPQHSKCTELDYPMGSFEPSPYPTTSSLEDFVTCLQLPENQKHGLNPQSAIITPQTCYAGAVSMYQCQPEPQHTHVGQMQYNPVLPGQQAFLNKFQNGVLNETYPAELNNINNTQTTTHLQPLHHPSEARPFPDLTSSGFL
Summary of the method: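 Reporter assay in engineered HepG2 line HG2L7.5c1, whose plasmid carries twenty dioxin responsive elements upstream of firefly luciferase. Treatment lasted 24 h at 37C; ONE-Glo luminescence gauged induction.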

[12] = qHTS assay to identify small molecule that activate the aryl hydrocarbon receptor (AhR) signaling pathway - cell viability counter screen (AID 743086); also: nearly all actives have a fitted effect of over 45% in size; also: potency is read from the fitted curve at half-maximal effect
Summary of the method: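 HepG2-AhR-luc (HG2L7.5c1) cells, 4000/well, were preincubated 5 h at 37C, exposed to compound in qHTS format for 24 hr at 37C, then given CellTiter-Fluor for 30 min; viability was read as fluorescence in the reporter wells.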

[13] = target: Peroxisome proliferator-activated receptor gamma (Homo sapiens) (UniProt P37231); test: qHTS assay to identify small molecule agonists of the peroxisome proliferator-activated receptor gamma (PPARg) signaling pathway (AID 743094; active = well fitted activation curve with a large enough effect in the signal ratio in the repeat runs, not every such curve was filed as active; inconclusive = weak or mixed curves, or effect the other way; inactive = no such curve, though single readings can be large or run the other way; the % refers to the signal ratio)
Chain of Peroxisome proliferator-activated receptor gamma (Homo sapiens) (P37231 whole entry, looked up): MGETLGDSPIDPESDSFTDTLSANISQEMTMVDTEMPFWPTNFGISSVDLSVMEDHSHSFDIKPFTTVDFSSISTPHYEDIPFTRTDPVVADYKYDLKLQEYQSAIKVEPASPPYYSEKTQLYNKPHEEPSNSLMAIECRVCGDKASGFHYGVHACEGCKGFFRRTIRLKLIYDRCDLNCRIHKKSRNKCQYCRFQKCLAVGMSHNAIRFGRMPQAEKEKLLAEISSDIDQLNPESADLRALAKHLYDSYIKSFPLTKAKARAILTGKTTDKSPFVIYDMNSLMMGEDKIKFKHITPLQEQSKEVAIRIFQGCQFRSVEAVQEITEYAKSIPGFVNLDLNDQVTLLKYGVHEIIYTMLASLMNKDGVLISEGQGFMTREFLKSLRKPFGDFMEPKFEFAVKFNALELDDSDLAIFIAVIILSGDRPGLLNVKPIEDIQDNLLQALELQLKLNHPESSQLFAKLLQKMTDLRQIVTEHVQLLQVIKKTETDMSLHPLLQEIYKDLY
Summary of the method: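 Agonist activity was taken from a beta-lactamase reporter (FRET substrate, 1 h at room temperature) in HEK293H cells carrying a PPARg UAS-bla construct. Compounds in DMSO were incubated 17 h at 37C after a 5 h cell pre-incubation.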

[14] = target: Peroxisome proliferator-activated receptor gamma (Homo sapiens) (UniProt P37231); test: qHTS assay to identify small molecule antagonists of the peroxisome proliferator-activated receptor gamma (PPARg) signaling pathway (AID 743191; calls by dose curve; also: nearly all actives have a fitted effect of over 30% in size)
Summary of the method: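 GeneBLAzer PPARg UAS-bla HEK293H cells carrying a UAS-driven beta-lactamase reporter were plated at 3000 cells/well, preincubated 5 h at 37C, then given compound for 17 h at 37C; LiveBLAzer B/G FRET substrate was read after 1 h at room temperature.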

[15] = qHTS assay to identify small molecule antagonists of the peroxisome proliferator-activated receptor gamma (PPARg) signaling pathway - cell viability counter screen (AID 743194); also: nearly all actives have a fitted effect of over 55% in size; also: potency is read from the fitted curve at half-maximal effect
Summary of the method: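 PPARg-UAS-bla HEK293H cells were plated, rested 5 h at 37 C, then treated with compounds plus rosiglitazone (50 nM final) for 17 h at 37 C; viability was then read by CellTiter-Glo luminescence after 30 min at room temperature.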

[16] = qHTS assay for small molecule agonists of the antioxidant response element (ARE) signaling pathway (AID 743202; active = well fitted activation curve with a large enough effect in the signal ratio in the repeat runs, not every such curve was filed as active; inconclusive = weak or mixed curves, or effect the other way; inactive = no such curve, though single readings can be large or run the other way; the % refers to the signal ratio; also: potency is read from the fitted curve at half-maximal effect)
Summary of the method: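 Steps: seed ARE-bla HepG2 cells (2,000/well); incubate 5 h at 37 C; add compounds by pin tool; incubate 16 h at 37 C; add FRET substrate; read fluorescence after 2 h at RT.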

[17] = qHTS assay for small molecule agonists of the antioxidant response element (ARE) signaling pathway - cell viability counter screen (AID 743203; calls by dose curve; also: nearly all actives have a fitted effect of over 55% in size; also: potency is read from the fitted curve at half-maximal effect)
Summary of the method: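 Viability counter screen: CellTiter-Glo luminescence, read after 30 min at room temperature, in ARE-bla HepG2 wells. Compound exposure lasted 16 h at 37C/5% CO2, following a 5 h pre-incubation of the cells after plating.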

[18] = qHTS assay for small molecule activators of the heat shock response signaling pathway - cell viability counter screen (AID 743209); also: nearly all actives have a fitted effect of over 50% in size; also: potency is read from the fitted curve at half-maximal effect
Summary of the method: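 Cytotoxicity counter screen run in the same wells as the heat-shock bla reporter assay: HeLa HSE-bla cells, 5 h compound exposure at 37 C, viability read by CellTiter-Glo luminescence.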

[19] = qHTS assay for small molecule activators of the heat shock response signaling pathway (AID 743210; active = well fitted activation curve with a large enough effect in the signal ratio in the repeat runs, with a control signal flat, not every such curve was filed as active; inconclusive = weak or mixed curves; the % refers to the signal ratio;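 also: HeLa cells with beta-lactamase reporter driven by heat shock elements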)
Summary of the method: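 Activation of heat shock element-controlled beta-lactamase expression is measured in HeLa cells by LiveBLAzer FRET fluorescence, with compound exposure lasting 5 h at 37 C and substrate loading 2.5 h at room temperature.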

[20] = qHTS assay to identify small molecule antagonists of the thyroid receptor (TR) signaling pathway - cell viability counter screen (AID 743064); also: potency is read from the fitted curve at half-maximal effect; nearly all actives have a fitted effect of over 50% in size
Summary of the method: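 Same-well viability check: GH3.TRE-Luc cells stimulated with 1 nM T3 alongside test compound for 23.5 h, followed by CellTiter-Fluor fluorescence.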

SMILES	Potency [1]	outcome [2]	Potency [3]	Potency [4]	Potency [5]	Potency [6]	Potency [7]	Potency [8]	Potency [9]	Potency [10]	Potency [11]	Potency [12]	Potency [13]	Potency [14]	Potency [15]	Potency [16]	Potency [17]	Potency [18]	Potency [19]	Potency [20]
FC(F)(F)c1ccccc1Cl	inactive	inactive	inactive	inactive	inactive	inactive	inactive	inactive	inactive	inactive	inactive	inactive	inactive	inactive	inactive	inactive	inactive	inactive	inactive	
C/C=C\C/C=C/CCCCCCCCOC(C)=O	68.6 µM (active)	inactive	inactive	inactive	inactive	inactive	inactive	inactive	inactive		inactive	inactive			inactive		inactive	inactive		
Nc1nnc(-c2ccc([N+](=O)[O-])o2)o1			inactive	inactive	inactive				48.6 µM (active)	61.1 µM (active)		54.5 µM (active)	inactive	inactive			48.6 µM (active)	inactive	inactive	61.1 µM (active)
CC(C)COCC(CN(Cc1ccccc1)c1ccccc1)N1CCCC1 (centres undefined)	10.6 µM (active)			inactive	inactive	inactive	inactive	inactive		inactive	inactive	inactive	inactive	inactive	26.6 µM (active)		26.6 µM (active)			
Nc1nc2ccc([N+](=O)[O-])cc2s1	48.6 µM (active)	inactive							inactive		32.5 µM (active)		inactive			9.69 µM (active)	inactive			
Oc1cccc(O)c1O	inactive	inactive		inactive	21.3 µM [inconclusive] (active) and 54.5 µM [inconclusive] (active)	5.96 µM (active)	inactive	inactive	inactive	inactive		inactive	inactive	inactive	inactive	inactive	inactive	inactive	inactive	
Cc1ccc2c(Br)cc(Br)c(O)c2n1				inactive				inactive			13.3 µM (active)	inactive			23.7 µM (active)		inactive	inactive		26.6 µM (active)
OC[C@H]1O[C@@H](n2cnc3c(=S)nc[nH]c32)[C@H](O)[C@@H]1O	23.7 µM (active)	inactive			inactive	inactive		inactive	inactive	inactive	inactive	inactive			3.76 µM (active)	3.35 µM (active)	2.66 µM (active)	inactive	inactive	
CCCC(C(=O)OCCN(CC)CC)(c1ccccc1)c1ccccc1			inactive	inactive	inactive	inactive	inactive				inactive		inactive		inactive		inactive	inactive		23.7 µM (active)
C1COC1	inactive	inactive	inactive	inactive	inactive		inactive	inactive	inactive	inactive	inactive	inactive	inactive	inactive	inactive	inactive	inactive	inactive	inactive	
CS(=O)(=O)c1ccc(-c2cn3ccccc3n2)cc1															inactive	inactive				
CCCCC(CC)CN (centres undefined)		inactive	inactive		inactive	inactive	inactive	inactive		inactive	inactive	inactive	inactive	inactive	inactive		inactive		inactive	
CCOC(=O)c1ccc(I)cc1		inactive	inactive	inactive	inactive	inactive	inactive	inactive	inactive	inactive	inactive	inactive	inactive	inactive	inactive	inactive	inactive	inactive	inactive	
COC(=O)c1nc(Cl)c(Cl)nc1N															26.6 µM (active)		23.7 µM (active)	5.31 µM (active)		
CC(=O)c1cc2ccccc2s1																inactive	inactive	inactive	inactive	
O=c1c(O)c(-c2ccc(O)cc2)oc2cc(O)cc(O)c12		inactive		inactive				inactive		inactive		inactive			inactive	inactive	inactive	inactive		
CCOc1cccc(-n2cc(C(=O)N3CCN(c4cc(C(=O)O)c5ccccc5c4)CC3)nc2-c2ccc(C)cc2)c1		inactive						inactive	inactive	inactive	inactive	inactive			18.6 µM (active)	9.25 µM (active)		inactive		
CC(=O)OCC(=O)NCCCOc1cccc(CN2CCCCC2)c1				inactive				inactive	inactive	inactive		inactive	inactive		inactive	inactive	inactive	inactive	inactive	
CCOC(=O)c1ccc(O)c(O)c1														inactive	inactive	inactive	inactive	inactive	inactive	
Cc1cc(O)ccc1O		inactive		inactive				inactive			61.8 µM (active)	inactive			inactive		inactive	inactive		
OC(CCN1CCCC1)(c1ccccc1)C1CCCCC1 (centres undefined)		inactive		inactive				inactive	inactive	inactive	inactive	inactive	inactive	inactive	inactive	inactive	inactive	inactive		

SMILES	Potency [1]	outcome [2]	Potency [3]	Potency [4]	Potency [5]	Potency [6]	Potency [7]	Potency [8]	Potency [9]	Potency [10]	Potency [11]	Potency [12]	Potency [13]	Potency [14]	Potency [15]	Potency [16]	Potency [17]	Potency [18]	Potency [19]	Potency [20]
COc1ccc(OC(=O)N(CC(=O)O)Cc2ccc(OCCc3nc(-c4ccccc4)oc3C)cc2)cc1															inactive		inactive	inactive	inactive	
CCCCN(CCN(CCCC)C(=O)N1CCOCC1)C(=O)N1CCOCC1															inactive	inactive	inactive	inactive		
CCCCN(CCCC)C(C(N)=O)c1ccc(OC)cc1 (centres undefined)															inactive	inactive	inactive	inactive	inactive	
Cc1cc(O)c(C)c(C)c1O														inactive	inactive	23.7 µM (active)	inactive	inactive	inactive	
CNC(=O)c1cnn(-c2nc(N)c3ncn([C@@H]4O[C@H](CO)[C@@H](O)[C@H]4O)c3n2)c1															inactive	inactive	inactive	inactive		
CN1CCCN=C1COC(=O)C(O)(c1ccccc1)C1CCCCC1 (centres undefined)		inactive	inactive		inactive	inactive	inactive	inactive	inactive	inactive	inactive	inactive	inactive	inactive		inactive	inactive	inactive	inactive	
CN(C(=O)CN(CCO)CC(=O)N(C)C(C)(C)Cc1ccccc1)C(C)(C)Cc1ccccc1		inactive		inactive				inactive				inactive			inactive	inactive	inactive	inactive		
C=CCc1ccccc1OCC(O)CNC(C)C (centres undefined)		inactive		inactive				inactive	inactive	inactive	inactive	inactive	inactive		inactive		inactive	inactive	inactive	
CCc1ccccc1			inactive	inactive	inactive	inactive	inactive	inactive	inactive	inactive	inactive		inactive	inactive	inactive	inactive	inactive			
c1ccc2sc(SN(C3CCCCC3)C3CCCCC3)nc2c1		inactive	inactive	inactive	inactive	inactive	inactive	inactive	inactive	inactive		inactive	inactive			30.3 µM (active)	inactive	inactive	inactive	
CC(C)(C)CC(=O)OCC(=O)[C@@]1(O)CC[C@H]2[C@@H]3CCC4=CC(=O)C=C[C@]4(C)[C@H]3[C@@H](O)C[C@@]21C															inactive	inactive	inactive	inactive		
OC1(c2ccccc2)CCNCC1														inactive	inactive	inactive	inactive	inactive	inactive	
CC(CC1c2ccccc2CCc2ccccc21)CN(C)C (centres undefined)																	inactive	inactive		
C=C/C(C)=C/C/C=C(\C)CCC=C(C)C		inactive	inactive	inactive	inactive	inactive	inactive	inactive	inactive		inactive	inactive			inactive	54.5 µM (active)				
CCCCOc1ccc(OCCCN2CCOCC2)cc1		inactive	inactive	inactive	inactive	inactive	inactive	inactive	inactive	inactive	inactive	inactive	inactive	inactive	inactive		inactive	inactive	inactive	
Cc1[nH]cnc1CN1CCc2c(c3ccccc3n2C)C1=O				inactive				inactive	inactive	inactive		inactive	inactive		inactive	inactive	inactive	inactive	inactive	
CCOC(=O)/C=C/C(=O)OCC			inactive	inactive	inactive	inactive	inactive	inactive	inactive	inactive	inactive	inactive	inactive	inactive	inactive		inactive	inactive	inactive	
CC(C)=CCC/C(C)=C/CC/C(C)=C/C(=O)OCC(=O)[C@@]1(O)CC[C@H]2[C@@H]3CCC4=CC(=O)C=C[C@]4(C)[C@H]3[C@@H](O)C[C@@]21C																		inactive		
COc1ccccc1N1CCN(CCCCNC(=O)c2ccc(-c3ccc(C(C)=O)cc3)cc2)CC1		inactive	inactive	inactive	inactive	inactive			inactive	inactive	inactive	inactive	inactive	inactive	inactive		inactive	inactive	inactive	
O=C1C(=O)c2ccccc2C(O)=C1C1CCC(c2ccc(Cl)cc2)CC1 (centres undefined)		inactive		2.04 µM (active)	inactive	inactive		inactive	inactive	inactive	4.03 µM (active)	inactive	inactive			6.68 µM (active)		inactive		
